Active and inactive are the calls of the source. Unless noted, the rule behind the calls is not given here.
What was measured:
[1] = tested on: XIP peptide (Xip251-270) binding; assay: XIP fragment 251-270 binding compounds – biochemical, small-molecule microarray, fluorescence 635/667 nm, 0.1 µg/mL protein, primary screen (AID 1182); conditions: fluorescent protein binding, 635 nm, higher = more signal, called active from +8 up or from −8 down
XIP peptide (Xip251-270) = assay: compounds binding XIP fragment 251-270 – biochemical, small-molecule microarray, fluorescence 635/667 nm, 0.5 µg/mL protein, primary screen (AID 1183); conditions: fluorescence 635 nm, higher = more signal
[2] = blood-stage malaria parasite viability loss – strain 3D7, DAPI fluorescence, 100 nL, primary screen (AID 1184);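 note: parasites grown inside human red blood cells in medium with human serum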; conditions: P. falciparum 3D7 growth, 3 d, higher = more signal
[3] = molecular target: Homeobox protein Hox-A13 (Mus musculus) (UniProt Q62424); assay: disruptors of Hoxa13 oligonucleotide interaction – biochemical, fluorescence polarization, labeled oligonucleotide, primary screen (AID 1185); conditions: Hoxa13:DNA binding, 15 min, higher = more signal, called active from +8 up or from −8 down
[4] = blockers of DNA damage checkpoint Chk1 activation – imaging, HeLa, hydroxyurea, phospho-Chk1 antibody, percent positive cells, primary screen (AID 1186); conditions: hydroxyurea-induced phospho-Chk1 immunofluorescence imaging, higher = more signal
[5] = blockers of DNA damage checkpoint Chk1 activation – imaging, HeLa, hydroxyurea, phospho-Chk1 nuclear intensity, primary screen (AID 1187); conditions: hydroxyurea-induced phospho-Chk1 immunofluorescence imaging, higher = more signal

Sequence of Homeobox protein Hox-A13 (Mus musculus) (Q62424 whole entry, looked up): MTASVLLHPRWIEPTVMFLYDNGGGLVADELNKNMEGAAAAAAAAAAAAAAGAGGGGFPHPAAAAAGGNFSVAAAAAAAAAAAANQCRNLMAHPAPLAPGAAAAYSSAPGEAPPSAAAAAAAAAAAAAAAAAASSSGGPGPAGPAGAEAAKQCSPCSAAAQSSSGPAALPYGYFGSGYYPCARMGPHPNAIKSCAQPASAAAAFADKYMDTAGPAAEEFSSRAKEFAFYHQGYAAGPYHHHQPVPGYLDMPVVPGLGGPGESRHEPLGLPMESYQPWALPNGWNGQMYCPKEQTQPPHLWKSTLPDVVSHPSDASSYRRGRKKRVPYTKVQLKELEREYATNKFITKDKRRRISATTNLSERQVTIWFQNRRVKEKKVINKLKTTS

| SMILES | composite z-score [1] | composite z-score (XIP peptide (Xip251-270)) | z-score [2] | z-score [3] | z-score [4] | z-score [5] |
| --- | --- | --- | --- | --- | --- | --- |
| COC(=O)[C@@]1(Cc2ccc(OC)cc2)[C@H]2c3cc(C(=O)N(C)C)n(Cc4ccsc4Br)c3C[C@H]2CN1C(=O)c1ccccc1 | 0.197 (inactive) | 0.793 | -1.02 | -1.15 (inactive) | 0.0352 (inactive) | 0.984 (inactive) |
| C=CCNC(=O)[C@@H]1[C@H]2C(=O)O[C@H](c3ccccc3)[C@H](c3ccccc3)N2[C@H](c2ccccc2OCCO)[C@@]12C(=O)N(C(=O)OCCOC)c1ccc(C#CCCO)cc12 | 0.397 (inactive) | 0.683 | -2.09 | -1.71 (inactive) | -0.37 (inactive) | -0.538 (inactive) |
| COCCOC(=O)N1C(=O)[C@@]2(c3cc(C#CCCO)ccc31)[C@H](c1ccc(O)cc1)N1[C@H](c3ccccc3)[C@H](c3ccccc3)OC(=O)[C@H]1[C@@H]2C(=O)N1CCc2cc(OC)c(OC)cc2C1 | 0.0404 (inactive) | 0.786 | -0.0976 | -1.97 (inactive) | -0.0202 (inactive) | 0.0613 (inactive) |
| C[N+](C)(C)CCCC[C@@H]1NC(=O)[C@H]2C[C@@H](C(=O)NCCCCCNC(=O)CS)[C@@H](c3ccc(O)cc3)N2C1=O | 0.949 (inactive) | 0.696 | -0.0941 | -0.677 (inactive) | 0.0225 (inactive) | 0.579 (inactive) |
| COc1ccc(CCNC(=O)[C@@]2(Sc3ccc(C)cc3)CC(=O)N(Cc3cc(C(F)(F)F)cc(C(F)(F)F)c3)[C@@H]2c2ccc(CO)cc2)cc1 | -0.461 (inactive) | 0.705 | 0.264 | -2.57 (inactive) | 0.132 (inactive) | 0.282 (inactive) |
| COCCOC(=O)N1C(=O)[C@@]2(c3cc(C#CC4(O)CCCCCC4)ccc31)[C@H](c1ccc(OCCO)cc1)N1[C@H](c3ccccc3)[C@H](c3ccccc3)OC(=O)[C@H]1[C@@H]2C(N)=O | 0.539 (inactive) | 0.849 | -2.02 | -1.87 (inactive) | -0.0641 (inactive) | -0.215 (inactive) |
| COC(=O)c1c(CC[C@@H](CO)NC(=O)N[C@@H](Cc2ccccc2)Cn2cc(-c3cncn3C)nn2)oc(C(C)=O)c1C(=O)OC | 0.606 (inactive) | 0.851 | -2.06 | -4.35 (inactive) | -0.331 (inactive) | -0.0353 (inactive) |
| C=CC[C@]1(C(=O)NCCCOC)N=C(c2ccc(OCCCO)cc2)O[C@H]1c1ccccc1 | 0.227 (inactive) | 0.659 | -0.67 | -6.7 (inactive) | -0.132 (inactive) | 0.0245 (inactive) |
| C[C@H]1NC(=O)C([C@@H](C)OCc2ccccc2)NC(=O)[C@@]23C(=O)N[C@@H](Cc4ccccc4)C2[C@H](C)[C@@]2(C)O[C@H]2C3/C=C/C/C=C\CNC1=O (some centres not stated) | -0.113 (inactive) | -0.417 | -2.93 | -6.74 (inactive) | 0.314 (inactive) | 0.451 (inactive) |
| CCCCN1CC=CC23O[C@@H]4/C=C\CCC(C)OC(=O)C4[C@H]2C(=O)N(C(C)CO)[C@@H]3C1=O (some centres not stated) | 1.02 (inactive) | -0.369 | 0.105 | -5.78 (inactive) | 0.479 (inactive) | 0.632 (inactive) |
| COc1ccccc1CN1C(=O)c2ccccc2[C@](Cc2ccccc2I)(C(=O)NCCCN(C)C)[C@@H]1c1ccc(CO)cc1 | 0.287 (inactive) | 0.808 | -2.36 | 1.61 (inactive) | -0.215 (inactive) | -0.184 (inactive) |
| COCCOC(=O)N1C(=O)[C@@]2(c3cc(C#CC4=CCCCC4)ccc31)[C@H](c1ccc(OCCO)cc1)N1[C@H](c3ccccc3)[C@H](c3ccccc3)OC(=O)[C@H]1[C@@H]2C(=O)N1CCCCCCC1 | 1.32 (inactive) | 0.822 | -2.06 | -15.2 (active) | -0.002 (inactive) | 0.437 (inactive) |
| O=C1C2C=CC(C(O)C(c3ccccc3)c3ccccc3)N(Nc3ccccc3)C2C(=O)N1c1ccccc1 (configuration not stated) | 2.35 (inactive) | 0.722 | -0.28 | -1.33 (inactive) | -0.571 (inactive) | -0.706 (inactive) |
| CCN(CC)c1ccc(N2CC=CC34O[C@@H]5C=CCOC(=O)[C@@H]5[C@H]3C(=O)N(CCO)[C@@H]4C2=O)cc1 (some centres not stated) | -0.228 (inactive) | -1.29 | 0.738 | -4.9 (inactive) | -0.52 (inactive) | -0.456 (inactive) |
| O=C(NCC(F)(F)F)[C@@H]1c2ccccc2C(=O)N(CC23CC4CC(CC(C4)C2)C3)[C@H]1c1ccc(CO)cc1 | 0.35 (inactive) | 0.586 | -2.24 | -4.02 (inactive) | -0.254 (inactive) | -0.371 (inactive) |
| CN1C(=O)[C@]2(CCS(=O)(=O)c3ccccc3)N=C(c3ccc(OCCCO)cc3)O[C@@H]2c2ccccc21 | 2.2 (inactive) | 0.897 | -2.32 | -5.03 (inactive) | -0.122 (inactive) | 0.271 (inactive) |
| CC(C)(C)OC(=O)CC[C@]1(C(=O)N2CCOCC2)N=C(c2ccc(OCCCO)cc2)O[C@H]1c1ccccc1CN=[N+]=[N-] | 0.518 (inactive) | 0.792 | -1.79 | -6.05 (inactive) | -0.0845 (inactive) | -0.314 (inactive) |
